# Laboratory results: the supplement of paper PMC8728848
# This excerpt belongs to a sample that is enriched for the strongest signals.
# B1: B3GalT2 (Rattus norvegicus) (protein)
# chain: LMLQWRRRHCCFAKMSWNAKRSLFRTHLMGVLSLVFLFAMFLFFNHHDWLPGRPGFKENPVTYTFRGFRSTKTETNQSSLRNIWKEVVPQTLRPQTATNSNNTELSPQGVTGLENTLSANGSIYNEKGTGHPNSYHFKYIINEPEKCQEKSPFLILLIAAEPGQIEARRAIRQTWGNETLAPGIQITRIFLLGISIKLNGYLQHAIQEESIQYHDIIQQEYLDTYYNLTIKTLMGMNWVATYCPHTPYVMKTDSDMFVNTEYLIHKLLKPDLPPRHNYFTGYLMRGYAPNRNKDSKWYMPPDLYPSERYPVFCSGTGYVFSGDLAEKIFKVSLGIRRLHLEDVYVGICLAKLRVDPVPPPNEFVFNHWRVSYSSCKYSHLITSHQFQPSELIKYWNHLQQNKHNACVNAAKEKAGRYRHRKLH
# Legend:
# Test in all cases: glycan array binding signal (z-score within array); higher = stronger binding
# Details in all cases: glycan notation: IUPAC condensed, linker removed
# Fuc(a1-2)Gal(b1-3)GlcNAc = molecular target: Fuc(a1-2)Gal(b1-3)GlcNAc
# Method in brief: (§1)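 Glycan array data were curated from 3228 arrays in the Consortium for Functional Glycomics database and kept only where the protein sequence was available. Glycan names were converted to IUPAC-condensed notation, and columns mapping to the same glycan were averaged. The binding signal is a within-array Z-score, averaged across arrays of the same protein sequence at different concentrations or buffers and across linkers. Negative Z-scores can be read as non-binding.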
# [1] = molecular target: Fuc(a1-2)Gal(b1-3)GlcNAc6S
# Method in brief: as §1
# Fuc(a1-2)Gal(b1-4)Glc = molecular target: Fuc(a1-2)Gal(b1-4)Glc
# Method in brief: as §1
# [2] = molecular target: Fuc(a1-2)Gal(b1-4)GlcNAc(b1-3)GalNAc
# Method in brief: as §1
# [3] = molecular target: Fuc(a1-2)Gal(b1-4)[Fuc(a1-3)]GlcNAc(b1-2)[Fuc(a1-2)Gal(b1-4)[Fuc(a1-3)]GlcNAc(b1-4)]Man(a1-3)[Fuc(a1-2)Gal(b1-4)[Fuc(a1-3)]GlcNAc(b1-2)Man(a1-6)]Man(b1-4)GlcNAc(b1-4)GlcNAc
# Method in brief: as §1
# [4] = molecular target: Fuc(a1-2)Gal6S(b1-3)GlcNAc
# Method in brief: as §1
# [5] = molecular target: Fuc(a1-2)[GalNAc(a1-3)]Gal(b1-3)GlcNAc(b1-2)Man(a1-3)[Fuc(a1-2)[GalNAc(a1-3)]Gal(b1-3)GlcNAc(b1-2)Man(a1-6)]Man(b1-4)GlcNAc(b1-4)GlcNAc
# Method in brief: as §1
# [6] = molecular target: Fuc(a1-2)[GalNAc(b1-3)]Gal
# Method in brief: as §1
# [7] = molecular target: Fuc(a1-3)[Gal(b1-4)]GlcNAc(b1-3)Gal(b1-4)[Fuc(a1-3)]GlcNAc(b1-3)Gal(b1-4)[Fuc(a1-3)]GlcNAc
# Method in brief: as §1
# [8] = molecular target: Fuc(a1-3)[Gal3S(b1-4)]Glc
# Method in brief: as §1
# [9] = molecular target: Fuc(a1-3)[GalNAc(b1-4)]GlcNAc6S
# Method in brief: as §1
# [10] = molecular target: Gal(a1-3)Gal(b1-4)GlcNAc(b1-2)Man
# Method in brief: as §1
# [11] = molecular target: Gal(a1-3)[Gal(a1-4)]Gal(b1-4)GlcNAc
# Method in brief: as §1
# [12] = molecular target: Gal(b1-3)GalNAc(a1-3)[Fuc(a1-2)]Gal(b1-4)Glc
# Method in brief: as §1
# [13] = molecular target: Gal(b1-3)GlcNAc(b1-2)Man(a1-3)[Gal(b1-3)GlcNAc(b1-2)Man(a1-6)]Man(b1-4)GlcNAc(b1-4)[Fuc(a1-6)]GlcNAc
# Method in brief: as §1
# [14] = molecular target: Gal(b1-3)GlcNAc(b1-2)Man(a1-3)[GlcNAc(b1-4)][Gal(b1-3)GlcNAc(b1-2)Man(a1-6)]Man(b1-4)GlcNAc(b1-4)GlcNAc
# Method in brief: as §1
# [15] = molecular target: Gal(b1-3)GlcNAc(b1-3)Gal(b1-4)GlcNAc(b1-3)Gal(b1-4)GlcNAc(b1-2)[Gal(b1-3)GlcNAc(b1-3)Gal(b1-4)GlcNAc(b1-3)Gal(b1-4)GlcNAc(b1-6)]Man(a1-6)[Gal(b1-3)GlcNAc(b1-3)Gal(b1-4)GlcNAc(b1-3)Gal(b1-4)GlcNAc(b1-2)Man(a1-3)]Man(b1-4)GlcNAc(b1-4)[Fuc(a1-6)]GlcNAc
# Method in brief: as §1
# [16] = molecular target: Gal(b1-3)GlcNAc(b1-3)GalNAc
# Method in brief: as §1
# [17] = molecular target: Gal(b1-3)GlcNAc(b1-6)[Gal(b1-3)]GalNAc
# Method in brief: as §1
# [18] = molecular target: Gal(b1-4)GlcNAc(b1-2)Man(a1-3)[Gal(b1-4)GlcNAc(b1-2)Man(a1-6)]Man(b1-4)GlcNAc(b1-4)GlcNAc
# Method in brief: as §1
# [19] = molecular target: Gal(b1-4)GlcNAc(b1-2)Man(a1-3)[GlcNAc(b1-2)Man(a1-6)]Man(b1-4)GlcNAc(b1-4)GlcNAc
# Method in brief: as §1
# [20] = molecular target: Gal(b1-4)GlcNAc(b1-3)Gal(b1-4)GlcNAc
# Method in brief: as §1
# Gal3S(b1-3)GalNAc = molecular target: Gal3S(b1-3)GalNAc
# Method in brief: as §1
# Gal6S(b1-3)GlcNAc = molecular target: Gal6S(b1-3)GlcNAc
# Method in brief: as §1
# Gal6S(b1-4)GlcNAc = molecular target: Gal6S(b1-4)GlcNAc
# Method in brief: as §1
# GalNAc(a1-3)GalNAc = molecular target: GalNAc(a1-3)GalNAc
# Method in brief: as §1
# [21] = molecular target: GalNAc(a1-3)GalNAc(b1-3)Gal(a1-4)Gal(b1-4)Glc
# Method in brief: as §1
# [22] = molecular target: GalNAc(b1-3)Gal(a1-4)Gal(b1-4)GlcNAc(b1-3)Gal(b1-4)Glc
# Method in brief: as §1
# [23] = molecular target: GlcNAc(b1-3)Gal(b1-4)GlcNAc(b1-2)Man(a1-3)[GlcNAc(b1-3)Gal(b1-4)GlcNAc(b1-2)Man(a1-6)]Man(b1-4)GlcNAc(b1-4)GlcNAc
# Method in brief: as §1
# [24] = molecular target: GlcNAc(b1-3)Gal(b1-4)GlcNAc(b1-3)Gal(b1-4)GlcNAc(b1-3)Gal(b1-4)GlcNAc(b1-3)Gal(b1-4)GlcNAc(b1-2)[GlcNAc(b1-3)Gal(b1-4)GlcNAc(b1-3)Gal(b1-4)GlcNAc(b1-3)Gal(b1-4)GlcNAc(b1-3)Gal(b1-4)GlcNAc(b1-6)]Man(a1-6)[GlcNAc(b1-3)Gal(b1-4)GlcNAc(b1-3)Gal(b1-4)GlcNAc(b1-3)Gal(b1-4)GlcNAc(b1-3)Gal(b1-4)GlcNAc(b1-2)Man(a1-3)]Man(b1-4)GlcNAc(b1-4)[Fuc(a1-6)]GlcNAc
# Method in brief: as §1
# Kdn(a2-3)Gal(b1-4)GlcNAc = molecular target: Kdn(a2-3)Gal(b1-4)GlcNAc
# Method in brief: as §1
# Man(a1-2)Man(a1-3)Man = molecular target: Man(a1-2)Man(a1-3)Man
# Method in brief: as §1
# [25] = molecular target: Man(a1-2)Man(a1-3)[Man(a1-2)Man(a1-6)]Man(a1-6)[Man(a1-2)Man(a1-2)Man(a1-3)]Man(b1-4)GlcNAc(b1-4)GlcNAc
# Method in brief: as §1
# [26] = molecular target: Neu5Ac(a2-3)Gal(b1-3)GalNAc(b1-3)Gal(a1-4)Gal(b1-4)Glc
# Method in brief: as §1
# [27] = molecular target: Neu5Ac(a2-3)Gal(b1-4)GlcNAc
# Method in brief: as §1
# [28] = molecular target: Neu5Ac(a2-3)Gal(b1-4)GlcNAc(b1-2)Man(a1-3)[GlcNAc(b1-4)][Neu5Ac(a2-3)Gal(b1-4)GlcNAc(b1-2)Man(a1-6)]Man(b1-4)GlcNAc(b1-4)GlcNAc
# Method in brief: as §1
# [29] = molecular target: Neu5Ac(a2-3)Gal(b1-4)GlcNAc(b1-2)Man(a1-3)[Neu5Ac(a2-3)Gal(b1-4)GlcNAc(b1-2)Man(a1-6)]Man(b1-4)GlcNAc(b1-4)GlcNAc
# Method in brief: as §1
# [30] = molecular target: Neu5Ac(a2-3)Gal(b1-4)[Fuc(a1-3)]GlcNAc6S
# Method in brief: as §1
# Neu5Ac(a2-3)GalNAc = molecular target: Neu5Ac(a2-3)GalNAc
# Method in brief: as §1
# Neu5Ac(a2-6)Gal = molecular target: Neu5Ac(a2-6)Gal
# Method in brief: as §1
# [31] = molecular target: Neu5Ac(a2-6)Gal(b1-4)GlcNAc(b1-2)Man(a1-6)[Man(a1-3)]Man(b1-4)GlcNAc(b1-4)GlcNAc
# Method in brief: as §1
# [32] = molecular target: Neu5Ac(a2-6)Gal(b1-4)GlcNAc(b1-2)[Neu5Ac(a2-6)Gal(b1-4)GlcNAc(b1-4)]Man(a1-3)[GlcNAc(b1-4)][Neu5Ac(a2-6)Gal(b1-4)GlcNAc(b1-2)[Neu5Ac(a2-6)Gal(b1-4)GlcNAc(b1-6)]Man(a1-6)]Man(b1-4)GlcNAc(b1-4)GlcNAc
# Method in brief: as §1
# [33] = molecular target: Neu5Ac(a2-6)Gal(b1-4)GlcNAc(b1-2)[Neu5Ac(a2-6)Gal(b1-4)GlcNAc(b1-4)]Man(a1-3)[GlcNAc(b1-4)][Neu5Ac(a2-6)Gal(b1-4)GlcNAc(b1-4)Man(a1-6)]Man(b1-4)GlcNAc(b1-4)GlcNAc
# Method in brief: as §1
# [34] = molecular target: Neu5Ac(a2-6)Gal(b1-4)GlcNAc(b1-3)Gal(b1-4)GlcNAc(b1-3)Gal(b1-4)GlcNAc(b1-2)Man(a1-3)[Neu5Ac(a2-6)Gal(b1-4)GlcNAc(b1-3)Gal(b1-4)GlcNAc(b1-3)Gal(b1-4)GlcNAc(b1-2)Man(a1-6)]GalNAc
# Method in brief: as §1
# [35] = molecular target: Neu5Ac(a2-6)Gal(b1-4)GlcNAc(b1-3)[Neu5Ac(a2-6)Gal(b1-4)GlcNAc(b1-6)]GalNAc
# Method in brief: as §1
# [36] = molecular target: Neu5Gc(a2-3)Gal(b1-4)[Fuc(a1-3)]GlcNAc
# Method in brief: as §1
binder,measurement,setting,value
B1,glycan array binding signal (z-score),Fuc(a1-2)Gal(b1-3)GlcNAc,0.359
same,glycan array binding signal (z-score),[1],-0.012
same,glycan array binding signal (z-score),Fuc(a1-2)Gal(b1-4)Glc,-0.322
same,glycan array binding signal (z-score),[2],0.324
same,glycan array binding signal (z-score),[3],-0.914
same,glycan array binding signal (z-score),[4],0.207
same,glycan array binding signal (z-score),[5],-0.832
same,glycan array binding signal (z-score),[6],3.23
same,glycan array binding signal (z-score),[7],-0.328
same,glycan array binding signal (z-score),[8],0.499
same,glycan array binding signal (z-score),[9],2.41
same,glycan array binding signal (z-score),[10],-0.684
same,glycan array binding signal (z-score),[11],0.28
same,glycan array binding signal (z-score),[12],-0.035
same,glycan array binding signal (z-score),[13],-0.68
same,glycan array binding signal (z-score),[14],-0.55
same,glycan array binding signal (z-score),[15],2.97
same,glycan array binding signal (z-score),[16],0.129
same,glycan array binding signal (z-score),[17],0.217
same,glycan array binding signal (z-score),[18],-0.8
same,glycan array binding signal (z-score),[19],-0.763
same,glycan array binding signal (z-score),[20],0.439
same,glycan array binding signal (z-score),Gal3S(b1-3)GalNAc,0.283
same,glycan array binding signal (z-score),Gal6S(b1-3)GlcNAc,2.69
same,glycan array binding signal (z-score),Gal6S(b1-4)GlcNAc,-0.022
same,glycan array binding signal (z-score),GalNAc(a1-3)GalNAc,-0.798
same,glycan array binding signal (z-score),[21],-0.606
same,glycan array binding signal (z-score),[22],-0.596
same,glycan array binding signal (z-score),[23],-0.524
same,glycan array binding signal (z-score),[24],-1.04
same,glycan array binding signal (z-score),Kdn(a2-3)Gal(b1-4)GlcNAc,2.76
same,glycan array binding signal (z-score),Man(a1-2)Man(a1-3)Man,0.139
same,glycan array binding signal (z-score),[25],-0.337
same,glycan array binding signal (z-score),[26],-0.318
same,glycan array binding signal (z-score),[27],1.9
same,glycan array binding signal (z-score),[28],0.483
same,glycan array binding signal (z-score),[29],1.88
same,glycan array binding signal (z-score),[30],0.576
same,glycan array binding signal (z-score),Neu5Ac(a2-3)GalNAc,2.8
same,glycan array binding signal (z-score),Neu5Ac(a2-6)Gal,2.53
same,glycan array binding signal (z-score),[31],0.005
same,glycan array binding signal (z-score),[32],2.01
same,glycan array binding signal (z-score),[33],1.82
same,glycan array binding signal (z-score),[34],2.1
same,glycan array binding signal (z-score),[35],-1.14
same,glycan array binding signal (z-score),[36],-0.164
